Data taken from PubChem BioAssay (NCI).
Several values for one entry are separate records, joined by “and”; a condition that tells them apart may be missing. Identical values can stand only once. About 83,000 compounds went through this panel and 20% of them were active in at least one assay; those are over-represented in the sample as a whole.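 Negative percent growth values reflect cell death: -40 means 40% of the cells present at the start died, and -100 means all died.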 Activity calls are given as the source filed them. Rule for the calls: active = growth percent below 10; inactive = the rest.

What follows are molecules tested on TK-10 renal (assay: NCI-60 one-dose screen, 48 h (100 = growth as untreated, 0 = no growth, -100 = all killed)). Details: 10 µM unless noted.

Row | SMILES | growth
1 | O=c1cc(-c2ccc(O)cc2)oc2cc(O[C@@H]3O[C@H](CO)[C@@H](O)[C@H](O)[C@H]3O)cc(O)c12 | 46.1% [100 µM] (inactive) and 4% [100 µM] (active)
2 | CC(=O)Nc1c(C)cc2c(nc3n2CCC3OC(C)=O)c1[N+](=O)[O-] (centres undefined) | 120% [100 µM] (inactive) and 104% [100 µM] (inactive)
3 | C=C1C(=O)OC2C1CC(O)/C(C)=C\CCC1(C)OC21 (centres undefined) | 76.7% [100 µM] (inactive) and -65% [100 µM] (active)
4 | CC(=O)Oc1ccc2ccc(=O)oc2c1OC(C)=O | 62.1% [100 µM] (inactive) and 17.8% [100 µM] (inactive)
5 | C=C1C(=O)OC2/C=C(/C)C3(O)OC(C)(CC(OC(=O)C(C)C)C12)CC3OC(C)=O (centres undefined) | -95.3% [100 µM] (active)
6 | Cc1c2c(c(O)c3c(O)cccc13)C(=O)C1(O)C(O)=C(C(=O)NCNc3ccc(C(N)=O)cn3)C(=O)C(N(C)C)C1C2 (centres undefined) | -70% [100 µM] (active) and -74.7% [100 µM] (active)
7 | CCCCOC(=O)C1CC[C@H]2[C@@H]3CCc4cc(OC(=O)c5cccc6c(=O)c7ccccc7[nH]c56)ccc4[C@H]3CC[C@]12C (some centres undefined) | -100% [50 µM] (active)
8 | CC(=O)c1cc2c(s1)C(=O)c1ccsc1C2=O | -38.1% [100 µM] (active) and -100% [100 µM] (active)
9 | CC(O)c1cc2c(s1)C(=O)c1ccsc1C2=O (centres undefined) | -46.9% [100 µM] (active) and -98.9% [100 µM] (active)
